Compound activity: PubChem, The Scripps Research Institute Molecular Screening Center
Sampled rows, rich in hits. Any-hit rate of the full collection: about 2.4%.
CHO-K1 Ca antag = M1 antagonist counterscreen hit in parental CHO-K1 cells | ATP-induced calcium, Fluo-8 fluorescence | inhibition, % at 3 µM | 360,000 tested, 0.6% active;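 active means inhibition above a per-plate cutoff, the plate's mean sample inhibition plus 3 SD, cut at about 24% in these data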;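 further: 0% = DMSO plus EC80 ATP and 100% = DMSO alone without ATP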
CHRM1 agonist = human M1 muscarinic receptor agonism | AID 588814 | 360,000 tested, 0.33% active | P11229 | activation, % at 3 µM | CHO-K1 hM1, Fluo-8 calcium fluorescence, agonist mode; 0% DMSO, 100% acetylcholine EC100;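 active means activation above the run's mean compound activation plus 3 SD, cut at about 16% in these data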;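 further: peak over basal fluorescence ratio within a 140 s kinetic read after compound addition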
Target sequence (P11229 whole entry, looked up): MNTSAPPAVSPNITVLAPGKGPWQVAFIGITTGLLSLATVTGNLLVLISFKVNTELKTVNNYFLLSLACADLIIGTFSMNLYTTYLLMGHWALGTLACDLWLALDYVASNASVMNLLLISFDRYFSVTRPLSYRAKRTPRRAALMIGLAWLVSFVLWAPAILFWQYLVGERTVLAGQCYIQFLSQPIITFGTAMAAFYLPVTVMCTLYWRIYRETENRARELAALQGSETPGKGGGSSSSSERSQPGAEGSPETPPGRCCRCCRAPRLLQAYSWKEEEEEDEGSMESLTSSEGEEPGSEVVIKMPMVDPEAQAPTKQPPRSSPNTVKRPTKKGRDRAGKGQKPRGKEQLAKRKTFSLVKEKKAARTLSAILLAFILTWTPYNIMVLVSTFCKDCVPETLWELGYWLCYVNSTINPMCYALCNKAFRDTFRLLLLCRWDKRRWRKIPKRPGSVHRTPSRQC
M1 ag parental = M1 agonist counterscreen hit in parental CHO-K1 cells; Fluo-8 calcium fluorescence; scaled to maximal ATP response, vehicle zero; activation, % at 3 µM; 360,000 tested, 0.48% active; AID 602248; in the data active means activation above about 15%;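 further: untransfected CHO-K1 host cells lacking M1 receptor as counterscreen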
CHRM1 antagonist = human CHRM1 antagonism | AID 588852 | inhibition, % at 3 µM | 360,000 tested, 1.3% active | P11229 | CHO-K1 hM1, Fluo-8 calcium fluorescence, ACh EC80 antagonist;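 active means percent inhibition above its own plate's cutoff, namely the mean of that plate's compound wells plus 3 SD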;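 further: peak over basal fluorescence ratio during 140 s after agonist addition; 0% = ACh EC80 plus DMSO and 100% = DMSO alone without agonist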
CHRM1 PAM = positive allosteric modulators of human M1 muscarinic receptor. P11229. CHO-K1 hM1, Fluo-8 calcium fluorescence, ACh EC20; 0% = ACh EC20, 100% = maximal ACh. activation, % at 3 µM. 360,000 tested, 0.088% active; in the data active means activation above about 19%, passing the limit was not always enough
CHO-K1 Ca PAM = M1 PAM counterscreen hit in parental CHO-K1 cells | 360,000 tested, 0.02% active | ATP EC20, Fluo-8 calcium fluorescence; 0% at ATP EC20, 100% at ATP max | activation, % at 3 µM;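 active means activation above the run cutoff, the mean activation of all test compounds plus 3 SD, cut at about 40% in these data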;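 further: peak over basal fluorescence ratio in a 140 s read after ATP addition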
* = called active by the depositor; nt = no result given.

SMILES | CHO-K1 Ca antag | CHRM1 agonist | M1 ag parental | CHRM1 antagonist | CHRM1 PAM | CHO-K1 Ca PAM
NS(=O)(=O)c1ccc(NC(=O)/C=C/c2cn(-c3ccccc3)nc2-c2cccc(Cl)c2)cc1 | -4.5 | -5.2 | 0.4 | -12.4 | 9.5 | -4.7
CC(Oc1ccc(C(C)(C)C)cc1)c1ccnc2nc(/N=C/N(C)C)nn12 (stereo not given) | -2.4 | -7.5 | 1.6 | 54.1* | -21.4 | 8.7
Cc1cccc(C)c1NC(=O)CCc1nnc2ccc(N3CCCC3)nn12 | -9.7 | -3.9 | 1.0 | -4.3 | 3.5 | 17.6
Cc1cc(=S)cc(C)n1CCCO | 28.6* | -7.0 | 0.0 | 5.8 | -1.8 | -3.9
CCN1CCc2nc(NC(=O)c3ccccc3)sc2C1 | 2.4 | -4.7 | 0.0 | 3.8 | 2.3 | -2.4
COc1cccc(/C=N/Nc2snc(SC)c2C#N)c1O | 16.2 | 9.9 | 16.9* | 9.3 | -10.4 | 4.3
CCc1ccc(OCCCCN(C)Cc2ccccc2)cc1 | 11.9 | -7.5 | 0.9 | 33.5* | -22.8 | 13.8
COc1ccc(-n2nc(C(=O)NCC(=O)Nc3cccc(NC(C)=O)c3)c3ccccc3c2=O)cc1 | -5.9 | 0.2 | 2.6 | 10.1 | 0.3 | 1.9
CCCCCCCCCCOC(=O)Cn1c(COc2ccc(Cl)cc2)[n+](C)c2ccccc21 | 1.2 | -4.5 | 12.5 | 43.0* | -20.2 | 13.9
O=C(CSc1nnc(COc2ccccc2F)n1-c1ccccc1)NC1CCS(=O)(=O)C1 (stereo not given) | 27.7* | -5.0 | -0.4 | 1.9 | -7.4 | -12.9
Cc1cccc(-n2c(C)cc(/C=N/n3cnnc3)c2C)c1 | -10.8 | -3.0 | 0.7 | 70.3* | -21.5 | 16.1
Cc1ccc(CCNC(=O)CC(C)CC2=NS(=O)(=O)c3ccccc3N2)cc1 (stereo not given) | -17.9 | -9.5 | -0.5 | -6.4 | -1.1 | 18.2
NC(=O)c1ccc(Oc2ncc(C(F)(F)F)cc2Cl)cc1 | -0.7 | -3.9 | 15.5* | -6.7 | 9.7 | 24.5
Cc1oc(CC(C)C)c(CN)c1C(=O)O | -16.4 | -1.9 | 0.1 | -15.6 | 5.2 | -5.9
c1ccc(COc2ncnc3c2ncn3CCCNCc2cccs2)cc1 | 5.3 | -12.0 | -0.2 | -8.6 | -2.5 | -10.3
COc1ccccc1C(=O)Nc1ccc2c(c1)nc(CN1CCN(C(C)=O)CC1)n2C | 24.2* | -2.7 | -0.6 | 6.3 | -5.6 | -7.5
COc1ccc(CNc2ncc(-c3ccc(F)cc3)n2C)c2ccccc12 | -19.3 | -3.2 | 4.4 | -10.3 | 0.2 | 24.3
CC(=O)Nc1ccc(S(=O)(=O)N2CCN(CC(O)COc3ccc4ccccc4c3)CC2)cc1 (stereo not given) | 4.7 | 0.0 | 12.3 | 34.1* | -21.2 | -9.2
Cc1cc(C)n(C(=O)c2c([N+](=O)[O-])c(C)nn2C)n1 | 0.6 | -5.2 | 0.2 | -3.9 | 4.8 | 8.5
O=C1Nc2ccccc2/C1=C/c1ccccc1Cl | -16.6 | -4.0 | 1.1 | -11.0 | 2.0 | -12.6
COc1ccc(/C=C2\CCCC3C2=NN(C(=O)c2scnc2C)C3c2ccc(OC)c(OC)c2)cc1OC (stereo not given) | -1.5 | -3.5 | 18.7* | -18.7 | 9.7 | 16.9
O=C(Nc1nnc([C@@H]2C[C@H](O)[C@@H](CO)O2)s1)Nc1ccccc1C(F)(F)F | -7.4 | -1.4 | 0.3 | -7.2 | 3.8 | -3.3
O=C1C(=O)N(Cc2ccncc2)C(c2ccccc2F)/C1=C(\O)c1ccc2c(c1)OCCO2 (stereo not given) | -11.3 | -3.0 | -0.3 | -8.8 | 3.1 | 13.3
O=C1CC(c2ccco2)CC(O)=C1C=NCCN1CCNCC1 (stereo not given) | -6.2 | 2.1 | -0.5 | 38.8* | -12.8 | 4.3
Cc1ccc(-c2nc3cc(C)c(Br)c(C)n3c2Cc2ccsc2)cc1 | -27.0 | nt | -0.2 | nt | nt | 1.9
CN(C(=O)CSc1nnc(-c2c[nH]c3ccccc23)n1C1CC1)C1CCS(=O)(=O)C1 (stereo not given) | -18.3 | -6.7 | 0.3 | -2.7 | 6.1 | 14.8
O=C(CN1CCOCC1)Nc1ccccc1F | -4.1 | -3.0 | 0.1 | -10.1 | 30.3* | 3.6
